Data reported in PubChem BioAssay (Tox21).
“And” between values parts separate entries of the source, which are not always exact repeats. Equal values may be shown once. A number with no mark means an inactive call. Inconclusive results are not listed. Where a call stands in place of a potency, no number is given. The source made the active and inactive calls. Unless noted, calls come from the whole dose curve; as a rule, active = well fitted curve in the direction sought with a large enough effect in the repeat runs; inconclusive = weak or mixed curves; inactive = no such curve, though single readings can be large; an effect the other way counts as inactive or inconclusive.

How the values were obtained:
[1] = Human pregnane X receptor (PXR) small molecule agonists, qHTS cell viability counter screen (AID 1346977); note: nearly all actives have a fitted effect of over 50% in size; note: potency is the fitted concentration of half-maximal effect
Outline: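 Measures live-cell protease fluorescence (CellTiter-Fluor) in PXR-Luc HepG2 cells treated 24hr with compounds at 37C. Cells had 5hr to attach before pin transfer of DMSO solutions.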

[2] = Caspase-3/7 induction in HepG2 cells by small molecules, qHTS assay (AID 1346978); note: nearly all actives have a fitted effect of over 15% in size
Outline: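 Wild-type HepG2 cells, 2,000/well, settled 5 hr at 37 C and 5% CO2, then compound-treated for 17 hr; caspase-3/7 activity read by luminescent Caspase-Glo 3/7 after 30 min at room temperature.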

[3] = Caspase-3/7 induction in CHO-K1 cells by small molecules, qHTS cell viability counter screen (AID 1346979); note: nearly all actives have a fitted effect of over 35% in size; note: potency is the fitted concentration of half-maximal effect
Outline: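 In the same wells as the caspase read, viability of compound-treated wild-type CHO-K1 cells was assessed using CellTiter-Fluor, added after 16hr at 37C and measured by fluorescence following 1hr further incubation.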

[4] = Caspase-3/7 induction in CHO-K1 cells by small molecules, qHTS assay (AID 1346980); note: nearly all actives have a fitted effect of over 15% in size
Outline: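 Wild-type CHO-K1 cells exposed to compounds for 17hr at 37 C, 5% CO2. Caspase-3/7 activity then measured by Caspase-Glo 3/7 luminescence after 30min at room temperature.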

[5] = Caspase-3/7 induction in HepG2 cells by small molecules, qHTS cell viability counter screen (AID 1346981); note: nearly all actives have a fitted effect of over 30% in size; note: potency is the fitted concentration of half-maximal effect
Outline: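 Cell viability is measured as a cytotoxicity counter screen alongside the Caspase-Glo 3/7 readout in identical wells. Wild-type HepG2 cells are treated with test compounds for 16 hr at 37 C before CellTiter-Fluor addition and a 1-hr incubation.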

[6] = molecular target: Acetylcholinesterase (Homo sapiens) (UniProt P22303); assay: Acetylcholinesterase (AChE) small molecule antagonists: colormetric cell-based qHTS assay (AID 1347395; calls by dose curve; note: nearly all actives have a fitted effect of over 30% in size)
Outline: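 Endogenous AChE of human neuroblastoma SH-SY5Y cells was measured with an Ellman-type DTNB/acetylthiocholine mix. Compound pretreatment lasted 30 min at 37 C; substrate reaction ran 90 min at 37 C.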

[7] = molecular target: Acetylcholinesterase (Homo sapiens) (UniProt P22303); assay: Acetylcholinesterase (AChE) small molecule antagonists: enzyme-based qHTS assay with human liver microsomes (AID 1347399; calls by dose curve; note: nearly all actives have a fitted effect of over 60% in size); conditions: Potency: qHTS inhibition
Outline: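 Recombinant human AChE (50 mU/mL in the enzyme mix) and human liver microsomes (0.25 mg/mL final) were preincubated with compound and NADPH (0.25 mg/mL final) for 30 min at 37 C. Acetylthiocholine/DTNB was then added; thiocholine was read colorimetrically after 10 min at room temperature.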

[8] = molecular target: Cytochrome P450 2C19 (Homo sapiens) (UniProt P33261); assay: Cytochrome P450 Family 2 Subfamily C Member 19 (CYP2C19) small molecule antagonists: luciferase reporter qHTS assay (AID 1671197); note: nearly all actives have a fitted effect of over 65% in size; note: potency is the fitted concentration of half-maximal effect
Outline: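 Light output is proportional to CYP2C19 activity: proluciferin substrate is converted to luciferin, then detected by a luciferin detection reagent that also stops the 1 h, 37C NADPH-driven reaction. Ketoconazole serves as positive control.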

[9] = molecular target: Cytochrome P450 2C9 (Homo sapiens) (UniProt P11712); assay: Cytochrome P450 Family 2 Subfamily C Member 9 (CYP2C9) small molecule antagonists: luciferase reporter qHTS assay (AID 1671198); note: nearly all actives have a fitted effect of over 50% in size; note: potency is the fitted concentration of half-maximal effect
Outline: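 P450-Glo proluciferin substrate with CYP2C9 enzyme; 10 min RT preincubation, then NADPH regeneration 1 h at 37C; luciferin detection reagent 20 min RT, luminescence in relative luminescence units.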

[10] = molecular target: Cytochrome P450 1A2 (Homo sapiens) (UniProt P05177); assay: Cytochrome P450 Family 1 Subfamily A Member 2 (CYP1A2) small molecule antagonists: luciferase reporter qHTS assay (AID 1671199); note: nearly all actives have a fitted effect of over 50% in size; note: potency is the fitted concentration of half-maximal effect
Outline: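 Compounds were incubated with CYP1A2 and a luminogenic proluciferin substrate for 10 min at room temperature before the reaction was started with NADPH regeneration solution. After 1 h, detection reagent was added and light output, proportional to CYP activity, was recorded.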

[11] = molecular target: Voltage-gated inwardly rectifying potassium channel KCNH2 (Homo sapiens) (UniProt Q12809); assay: Human Ether-a-go-go-Related Gene (hERG) channel small molecule antagonists: fluorescence cell-based qHTS assay (AID 1671200);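 note: hERG-expressing U2OS cells given a thallium stimulus after FluxOR II dye loading; series mostly up to about 77 µM; nearly all actives have a fitted effect of over 50% in size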
Outline: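 Quantitative HTS in hERG-U2OS cells: thallium entry through the channel reports activity, read as continuous 480/540 nm fluorescence over 2 min after stimulus addition.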

[12] = molecular target: Cytochrome P450 3A4 (Homo sapiens) (UniProt P08684); assay: Cytochrome P450 Family 3 Subfamily A Member 4 (CYP3A4) small molecule antagonists: luciferase reporter qHTS assay (AID 1671201); note: nearly all actives have a fitted effect of over 50% in size; note: potency is the fitted concentration of half-maximal effect
Outline: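 Inhibition of CYP3A4 is measured as loss of light: the enzyme converts a proluciferin substrate to luciferin, detected luminescently. Reaction ran 1 h at room temperature with NADPH regeneration after a 10 min compound preincubation.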

[13] = molecular target: Nuclear receptor subfamily 1 group I member 2 (Rattus norvegicus) (UniProt Q9R1A7); assay: Rat pregnane X receptor (rPXR) activation by small molecules, qHTS assay (AID 1346983); conditions: rPXR luciferase reporter cells, One-Glo luminescence, 24 h; max activation: active compounds read high; note: nearly all actives have a fitted effect of over 20% in size
Outline: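 Cell-based rPXR activation assay: rPXR cells, 2,000 per well, rested 5hr at 37 C, then exposed to compounds in DMSO for 24 hr at 37 C. Luciferase activity read by One-Glo luminescence after 30 min at room temperature.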

[14] = molecular target: Nuclear receptor subfamily 1 group I member 2 (Homo sapiens) (UniProt O75469); assay: CYP3A4 induction through human pregnane X receptor (PXR) by small molecules, qHTS assay (AID 1346984); note: nearly all actives have a fitted effect of over 40% in size
Outline: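 Quantitative HTS in DPX-2 cells, i.e. HepG2 transfected with PXR response element and CYP3A4-promoter luciferase. Compounds in DMSO incubated 24hr at 37C; then P450-Glo CYP3A4 substrate, 3uM final, 3hr; One-Glo luminescence.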

[15] = molecular target: Nuclear receptor subfamily 1 group I member 2 (Homo sapiens) (UniProt O75469); assay: Human pregnane X receptor (PXR) activation by small molecules, qHTS assay (AID 1346985); note: nearly all actives have a fitted effect of over 40% in size
Outline: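 DPX-2 cells (HepG2 co-transfected with a PXR response element and a CYP3A4-promoter luciferase construct) were seeded at 2,000 per well, rested 5 hr at 37C, then exposed to DMSO-dissolved compounds for 24 hr. Activation was read as luciferase luminescence.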

[16] = molecular target: Acetylcholinesterase (Homo sapiens) (UniProt P22303); assay: Acetylcholinesterase (AChE) small molecule antagonists: enzyme-based qHTS assay (AID 1347397; calls by dose curve; note: nearly all actives have a fitted effect of over 55% in size); conditions: Potency: AChE enzyme activity inhibition
Outline: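 Colorimetric DTNB read-out of thiocholine released from acetylthiocholine by recombinant human AChE (50 mU/mL as dispensed). Compounds were preincubated 30 min at RT before substrate/DTNB addition, with a 10 min RT reaction.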

[17] = molecular target: Acetylcholinesterase (Homo sapiens) (UniProt P22303); assay: Acetylcholinesterase (AChE) small molecule antagonists: fluorescence cell-based qHTS assay (AID 1347398; calls by dose curve; note: nearly all actives have a fitted effect of over 50% in size); conditions: Potency: AChE activity
Outline: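 SH-SY5Y, 2,000 cells/well, attached overnight; cmpd 30 min 37 C; acetylthiocholine/Thiolite Green cocktail 40 min RT; fluorescence Ex/Em 490/520 nm.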

[18] = molecular target: Cytochrome P450 2D6 (Homo sapiens) (UniProt P10635); assay: Cytochrome P450 Family 2 Subfamily D Member 6 (CYP2D6) small molecule antagonists: luciferase reporter qHTS assay (AID 1671196); note: nearly all actives have a fitted effect of over 50% in size; note: potency is the fitted concentration of half-maximal effect
Outline: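 Enzyme and proluciferin substrate were first combined with test chemical for 10 min at room temperature. Adding NADPH regeneration solution started a 1 h reaction, stopped with luciferin detection reagent and read by luminescence 20 min later.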

[19] = molecular target: Nuclear receptor subfamily 1 group I member 2 (Homo sapiens) (UniProt O75469); assay: Human pregnane X receptor (PXR) small molecule agonists, qHTS assay (AID 1346982); note: nearly all actives have a fitted effect of over 35% in size; note: potency is the fitted concentration of half-maximal effect
Outline: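 Cells: HepG2 stably carrying PXR-Luc. Medium held 5% charcoal-stripped FBS. Compounds in DMSO added after 5 hr plating, incubated 24 hr, then luminescence quantified with ONE-Glo.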

Acetylcholinesterase (Homo sapiens), sequence (P22303 whole entry, looked up): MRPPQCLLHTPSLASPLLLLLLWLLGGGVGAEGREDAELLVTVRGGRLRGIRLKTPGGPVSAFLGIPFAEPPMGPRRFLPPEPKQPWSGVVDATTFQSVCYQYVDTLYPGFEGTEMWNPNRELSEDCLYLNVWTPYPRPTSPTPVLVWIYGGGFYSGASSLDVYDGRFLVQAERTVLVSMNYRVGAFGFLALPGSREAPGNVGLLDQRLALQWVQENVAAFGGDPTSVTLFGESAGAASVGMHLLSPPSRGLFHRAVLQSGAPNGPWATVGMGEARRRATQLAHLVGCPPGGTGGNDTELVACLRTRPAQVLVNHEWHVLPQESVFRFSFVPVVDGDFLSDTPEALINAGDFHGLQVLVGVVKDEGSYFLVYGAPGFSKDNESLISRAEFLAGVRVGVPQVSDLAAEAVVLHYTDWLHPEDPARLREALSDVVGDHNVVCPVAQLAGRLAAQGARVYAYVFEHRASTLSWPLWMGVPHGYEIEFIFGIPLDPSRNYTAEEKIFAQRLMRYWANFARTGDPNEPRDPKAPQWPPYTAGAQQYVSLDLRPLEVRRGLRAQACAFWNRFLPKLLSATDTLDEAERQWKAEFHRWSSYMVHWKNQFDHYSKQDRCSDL
Cytochrome P450 3A4 (Homo sapiens), sequence (P08684 whole entry, looked up): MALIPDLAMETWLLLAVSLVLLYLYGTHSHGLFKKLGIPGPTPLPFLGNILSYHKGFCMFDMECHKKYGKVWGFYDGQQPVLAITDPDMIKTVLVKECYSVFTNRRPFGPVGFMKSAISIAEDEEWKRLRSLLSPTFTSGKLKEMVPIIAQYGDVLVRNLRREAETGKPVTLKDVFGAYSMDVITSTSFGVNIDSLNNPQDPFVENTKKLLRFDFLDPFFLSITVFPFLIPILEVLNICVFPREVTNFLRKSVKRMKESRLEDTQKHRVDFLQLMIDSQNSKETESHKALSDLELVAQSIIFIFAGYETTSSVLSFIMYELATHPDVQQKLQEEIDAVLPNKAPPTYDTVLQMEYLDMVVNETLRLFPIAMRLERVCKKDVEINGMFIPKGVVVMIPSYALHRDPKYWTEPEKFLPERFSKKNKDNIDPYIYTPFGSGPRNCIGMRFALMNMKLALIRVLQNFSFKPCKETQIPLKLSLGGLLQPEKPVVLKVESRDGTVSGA
Cytochrome P450 2D6 (Homo sapiens), sequence (P10635 whole entry, looked up): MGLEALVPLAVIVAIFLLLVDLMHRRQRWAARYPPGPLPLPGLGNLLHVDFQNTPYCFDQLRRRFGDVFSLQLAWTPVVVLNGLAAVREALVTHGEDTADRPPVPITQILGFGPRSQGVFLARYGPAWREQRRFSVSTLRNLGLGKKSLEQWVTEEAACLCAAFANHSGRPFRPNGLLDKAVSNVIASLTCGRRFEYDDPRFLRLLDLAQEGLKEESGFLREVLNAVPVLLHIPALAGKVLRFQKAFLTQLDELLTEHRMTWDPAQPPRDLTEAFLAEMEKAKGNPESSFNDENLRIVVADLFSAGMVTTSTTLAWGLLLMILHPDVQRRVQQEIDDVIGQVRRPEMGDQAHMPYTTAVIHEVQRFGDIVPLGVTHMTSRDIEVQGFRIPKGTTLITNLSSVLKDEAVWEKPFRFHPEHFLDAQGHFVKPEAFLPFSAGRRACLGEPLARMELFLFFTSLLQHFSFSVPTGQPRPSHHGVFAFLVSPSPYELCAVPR
Nuclear receptor subfamily 1 group I member 2 (Rattus norvegicus), sequence (Q9R1A7 whole entry, looked up): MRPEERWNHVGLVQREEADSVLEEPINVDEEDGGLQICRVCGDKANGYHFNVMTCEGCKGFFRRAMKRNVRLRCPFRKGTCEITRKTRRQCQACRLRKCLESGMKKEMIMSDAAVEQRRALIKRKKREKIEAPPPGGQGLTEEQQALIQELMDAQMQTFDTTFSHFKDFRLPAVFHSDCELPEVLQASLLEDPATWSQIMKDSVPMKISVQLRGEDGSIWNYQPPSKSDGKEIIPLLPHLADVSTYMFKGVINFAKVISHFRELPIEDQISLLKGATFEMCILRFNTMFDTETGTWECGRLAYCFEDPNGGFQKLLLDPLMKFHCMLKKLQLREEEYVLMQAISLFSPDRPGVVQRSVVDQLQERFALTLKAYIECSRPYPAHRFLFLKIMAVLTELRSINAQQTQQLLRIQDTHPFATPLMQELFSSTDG
Cytochrome P450 2C19 (Homo sapiens), sequence (P33261 whole entry, looked up): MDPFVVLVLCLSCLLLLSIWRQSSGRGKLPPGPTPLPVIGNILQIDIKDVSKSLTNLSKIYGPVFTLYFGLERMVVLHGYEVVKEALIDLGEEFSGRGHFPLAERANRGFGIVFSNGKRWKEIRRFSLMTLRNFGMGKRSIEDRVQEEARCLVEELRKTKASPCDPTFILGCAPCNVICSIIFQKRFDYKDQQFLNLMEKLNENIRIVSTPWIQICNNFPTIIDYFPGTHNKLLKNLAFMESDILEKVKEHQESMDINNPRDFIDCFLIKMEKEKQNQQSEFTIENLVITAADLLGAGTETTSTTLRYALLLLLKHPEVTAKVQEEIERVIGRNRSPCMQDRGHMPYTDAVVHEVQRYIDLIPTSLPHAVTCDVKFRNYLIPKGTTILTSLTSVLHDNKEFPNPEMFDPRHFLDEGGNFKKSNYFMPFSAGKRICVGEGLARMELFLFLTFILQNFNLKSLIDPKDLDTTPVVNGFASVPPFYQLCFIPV
Cytochrome P450 1A2 (Homo sapiens), sequence (P05177 whole entry, looked up): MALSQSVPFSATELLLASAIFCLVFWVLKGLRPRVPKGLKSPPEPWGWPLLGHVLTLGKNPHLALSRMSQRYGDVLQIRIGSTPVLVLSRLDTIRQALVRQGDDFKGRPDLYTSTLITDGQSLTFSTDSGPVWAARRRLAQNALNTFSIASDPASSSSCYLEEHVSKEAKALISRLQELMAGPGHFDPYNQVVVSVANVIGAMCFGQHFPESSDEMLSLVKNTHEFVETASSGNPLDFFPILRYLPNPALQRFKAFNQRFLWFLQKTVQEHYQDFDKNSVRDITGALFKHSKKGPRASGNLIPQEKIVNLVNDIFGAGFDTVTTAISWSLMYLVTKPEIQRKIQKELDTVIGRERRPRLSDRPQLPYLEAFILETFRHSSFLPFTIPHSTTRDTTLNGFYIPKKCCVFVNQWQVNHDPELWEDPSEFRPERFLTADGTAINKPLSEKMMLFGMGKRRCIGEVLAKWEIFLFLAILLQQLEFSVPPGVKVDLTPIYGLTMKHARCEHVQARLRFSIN
Cytochrome P450 2C9 (Homo sapiens), sequence (P11712 whole entry, looked up): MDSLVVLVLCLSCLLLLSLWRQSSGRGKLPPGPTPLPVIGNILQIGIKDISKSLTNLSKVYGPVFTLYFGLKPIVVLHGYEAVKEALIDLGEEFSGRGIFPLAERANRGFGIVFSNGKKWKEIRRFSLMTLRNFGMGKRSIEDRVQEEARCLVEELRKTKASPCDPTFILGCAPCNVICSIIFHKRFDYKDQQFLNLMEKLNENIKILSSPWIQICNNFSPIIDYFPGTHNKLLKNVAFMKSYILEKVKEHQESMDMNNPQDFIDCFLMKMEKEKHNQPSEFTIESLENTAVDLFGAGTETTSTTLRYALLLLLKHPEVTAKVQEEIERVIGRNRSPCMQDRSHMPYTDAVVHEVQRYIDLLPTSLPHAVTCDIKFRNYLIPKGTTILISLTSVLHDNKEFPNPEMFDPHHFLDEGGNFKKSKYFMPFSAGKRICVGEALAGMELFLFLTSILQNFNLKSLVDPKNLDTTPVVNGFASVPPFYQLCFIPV
Voltage-gated inwardly rectifying potassium channel KCNH2 (Homo sapiens), sequence (Q12809 whole entry, looked up): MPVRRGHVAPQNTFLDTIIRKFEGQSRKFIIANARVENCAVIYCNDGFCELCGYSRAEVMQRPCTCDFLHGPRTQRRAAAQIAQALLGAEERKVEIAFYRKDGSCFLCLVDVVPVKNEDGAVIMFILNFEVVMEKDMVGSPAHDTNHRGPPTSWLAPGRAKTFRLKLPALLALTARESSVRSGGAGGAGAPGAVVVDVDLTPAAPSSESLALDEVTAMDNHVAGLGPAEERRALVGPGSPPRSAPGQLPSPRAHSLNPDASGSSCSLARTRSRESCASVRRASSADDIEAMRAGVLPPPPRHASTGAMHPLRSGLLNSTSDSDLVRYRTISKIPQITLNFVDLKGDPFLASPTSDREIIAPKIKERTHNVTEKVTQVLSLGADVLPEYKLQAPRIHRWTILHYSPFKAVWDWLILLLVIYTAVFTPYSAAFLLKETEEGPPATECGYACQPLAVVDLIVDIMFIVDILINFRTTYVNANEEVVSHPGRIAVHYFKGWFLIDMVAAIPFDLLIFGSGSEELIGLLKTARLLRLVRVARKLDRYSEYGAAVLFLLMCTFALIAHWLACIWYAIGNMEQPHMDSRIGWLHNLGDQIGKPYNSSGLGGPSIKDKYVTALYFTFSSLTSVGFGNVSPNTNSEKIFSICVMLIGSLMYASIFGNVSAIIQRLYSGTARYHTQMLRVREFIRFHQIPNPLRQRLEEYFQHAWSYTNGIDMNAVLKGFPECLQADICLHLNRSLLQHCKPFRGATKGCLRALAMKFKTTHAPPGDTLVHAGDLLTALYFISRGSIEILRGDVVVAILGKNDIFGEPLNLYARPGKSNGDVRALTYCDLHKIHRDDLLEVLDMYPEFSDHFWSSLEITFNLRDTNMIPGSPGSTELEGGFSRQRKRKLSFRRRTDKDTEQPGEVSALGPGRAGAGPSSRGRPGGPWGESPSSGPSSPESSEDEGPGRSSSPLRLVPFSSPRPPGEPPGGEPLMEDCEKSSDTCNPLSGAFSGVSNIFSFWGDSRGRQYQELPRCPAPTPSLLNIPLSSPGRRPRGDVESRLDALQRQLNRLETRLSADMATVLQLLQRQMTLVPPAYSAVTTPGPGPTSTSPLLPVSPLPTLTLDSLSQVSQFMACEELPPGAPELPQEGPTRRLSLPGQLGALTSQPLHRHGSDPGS

SMILES	Potency [1]	Potency [2]	Potency [3]	Potency [4]	Potency [5]	Potency [6]	Potency [7]	Potency [8]	Potency [9]	Potency [10]	Potency [11]	Potency [12]	max activation [13]	Potency [14]	Potency [15]	Potency [16]	Potency [17]	Potency [18]	Potency [19]
CCCCNP(N)(N)=S	inactive	inactive	inactive	inactive	inactive	inactive	inactive	50.2 µM (active)	35.6 µM (active)	inactive	inactive	inactive	–	–	–	–	–	–	–
O=C1NCN(c2ccccc2)C12CCN(CCCOc1ccc(F)cc1)CC2	–	–	–	–	–	–	–	–	–	–	–	–	-0.12%	inactive	inactive	–	–	–	–
CN1C(=O)NC(=O)C(C)(C2=CCCCC2)C1=O (centres undefined)	–	–	–	–	–	–	–	–	–	–	–	–	-1.51% and -2.62%	inactive	inactive	–	–	–	–
CCc1ccc(C(=O)NN(C(=O)c2cc(C)cc(C)c2)C(C)(C)C)cc1	inactive	inactive	27.3 µM (active)	–	9.69 µM (active)	inactive	inactive	5.03 µM (active)	11.2 µM (active)	inactive	inactive	–	–	–	–	inactive	inactive	inactive	–
ClP(Cl)(Cl)(Cl)Cl	inactive	inactive	–	–	inactive	inactive	inactive	–	inactive	inactive	inactive	–	–	–	–	inactive	inactive	inactive	inactive
O=[Se]=O	24.2 µM (active)	inactive	–	inactive	21.5 µM (active)	–	inactive	–	–	inactive	inactive	inactive	–	–	–	inactive	inactive	inactive	inactive
COc1cc(CC(C)N)cc2c1OCO2 (centres undefined)	inactive	inactive	inactive	–	inactive	–	inactive	inactive	inactive	74.1 µM (active)	inactive	inactive	–	–	–	–	inactive	2.09 µM (active)	inactive
CCCN(CCC)c1c([N+](=O)[O-])cc(S(C)(=O)=O)cc1[N+](=O)[O-]	inactive	inactive	–	inactive	–	–	inactive	–	28.3 µM (active)	inactive	inactive	20 µM (active)	–	–	–	inactive	inactive	–	2.43 µM (active)
